Measured values: publication PMC4552634, “A New Set of Chemical Starting Points with Plasmodium falciparum Transmission-Blocking Potential for Antimalarial Drug Discovery” (PLoS ONE, 2015)
Hit rate of the full screen: of about 13,000 compounds, about 3,200 (25%) showed an effect of 50% or more. This is one part of the list.

These compounds were tested on P. falciparum stage V gametocytes. Conditions: 48 h, 5 µM; inhibitor.
Parameters: BacTiter-Glo ATP luminescence viability of purified stage V gametocytes in 384-well plates, per cent inhibition versus DMSO
With `O=c1cc(NCCCNCc2ccc(Cl)c(Cl)c2)[nH]c2ccc(Cl)cc12` [TCMDC-139400] the “% Inhibition” value was 23.89%.
With `Cc1nc(Cl)c2c(-c3ccccc3)csc2n1` [TCMDC-125437] the “% Inhibition” value was -3.595%.
In the case of `CCCN(CCC)S(=O)(=O)c1ccc(C(=O)N2CCC(C(=O)OCC)CC2)cc1` [TCMDC-139301], the “% Inhibition” value is reported as 16.88%.
With `COc1ccc(CCNCCCCCCNCCc2ccc(OC)c(OC)c2Cl)c(Cl)c1OC` [TCMDC-131261] the “% Inhibition” value was 103.5%.
For `CCn1c(Sc2ccc(C#N)c([N+](=O)[O-])c2)nnc1-c1ccc(Cl)cc1` [TCMDC-135597], the “% Inhibition” value was 65%.
In the case of `O=C(/C=C/c1cccc(Cl)c1)NCCCCCN1CCC(c2c[nH]c3ccccc23)CC1` [TCMDC-139211], the “% Inhibition” value is reported as 97.27%.
For `O=C(NC1CCN(Cc2ccccc2O)C1)c1cccc(C(F)(F)F)c1` (centres unmarked) [TCMDC-141744], the “% Inhibition” value was -4.979%.
`CN1CCN(c2cc(NC(=O)Nc3ccc(-c4ccncc4)c(Cl)c3)ccc2Br)CC1` [TCMDC-139221] was tested, and the “% Inhibition” value was 36.17%.
`Fc1ccc2nc(-c3cccc(-c4ccc(CNCc5ccccc5)cc4)c3)[nH]c2c1` [TCMDC-132702] was tested, and the “% Inhibition” value was -56.98%.
With `NC(=O)c1ccccc1OCC(=O)Nc1cccc(-c2ccc(-c3nc4ccc(C(F)(F)F)cc4[nH]3)cc2)c1` [TCMDC-132132] the “% Inhibition” value was -3.438%.
In the case of `FC(F)(F)c1ccc2c(NCCCNc3ccnc4cc(C(F)(F)F)ccc34)ccnc2c1` [TCMDC-137736], the “% Inhibition” value is reported as 28.34%.
`CCN(CC)CCN(Cc1ccc(-c2ccc(C(F)(F)F)cc2)cc1)C(=O)Cn1c(SCc2ccc(F)c(F)c2F)nc(=O)c2c1CCC2` [TCMDC-141063] was tested, and the “% Inhibition” value was 82.6%.
For `Cc1nc2c(c(O)c1Cl)-c1ccc(Oc3cccc(C(F)(F)F)c3)cc1C2=O` [TCMDC-136021], the “% Inhibition” value was 8.301%.
For `CCCCCN1CCC(NS(=O)(=O)c2ccc(C(=O)Nc3cccc(C(F)(F)F)c3)cc2)C1` (centres unmarked) [TCMDC-132771], the “% Inhibition” value was 83.46%.
For `COc1cc2nc(N3CCC(CNC(=O)c4ccc(-c5cccc(C#N)c5)cc4)CC3)nc(N)c2cc1OC` [TCMDC-138730], the “% Inhibition” value was 76.59%.
`COC(=O)c1cccc(CNCc2cccc(-c3csc(-c4nc5ccccc5[nH]4)c3)c2)c1` [TCMDC-132943] was tested, and the “% Inhibition” value was -44.21%.
`Cc1ccc2c(NN=Cc3ccc(N(C)C)cc3)cc(C)nc2c1` [TCMDC-142076] was tested, and the “% Inhibition” value was -47.79%.
In the case of `COc1ccc(S(=O)(=O)NC2CCN(CCNC(=O)Nc3cc(C)nc4ccccc34)C2)cc1` (stereo not drawn) [TCMDC-136141], the “% Inhibition” value is reported as -35.07%.
In the case of `O=C(NCCCCCN1CCC(c2c[nH]c3ccccc23)CC1)Nc1ccc(Br)cc1` [TCMDC-139115], the “% Inhibition” value is reported as -28.65%.
For `O=C(NCc1cccc2ccccc12)[C@@H]1CCCN1C(=O)c1ccc(O)c(-c2ccc(Cl)c(Cl)c2)c1` [TCMDC-140876], the “% Inhibition” value was 16.61%.
`CC(C)C[C@H](NC(=O)c1ccc(OCCN2CCOCC2)cc1)C(=O)N[C@H](/C=N/N1CCN(C)C1=O)CCc1ccccc1` [TCMDC-136154] was tested, and the “% Inhibition” value was 6.527%.
`CCCCCCc1cc2cc(-c3nc(-c4ccc(OC)cc4)cs3)c(=O)oc2cc1O` [TCMDC-124081] was tested, and the “% Inhibition” value was -11.41%.
`CN1CCN(c2ccc(Nc3c(C(N)=O)cnc4cc(-c5ccoc5)ccc34)cc2C(F)(F)F)CC1.Cl` [TCMDC-135443] was tested, and the “% Inhibition” value was 2.768%.
In the case of `CC(Nc1ccc2c(c1)OCCO2)C(=O)Nc1cc(C(F)(F)F)ccc1N1CCOCC1` (stereo not drawn) [TCMDC-124859], the “% Inhibition” value is reported as -69.42%.
For `Cc1cc2c(cc1C(F)(F)F)N(C(=O)Nc1ccc(C(=O)NC3CCN(Cc4ccccc4)C3)cc1)CC2` (centres unmarked) [TCMDC-139871], the “% Inhibition” value was 23.78%.
For `COc1ccc(CCNCCCCCCNCCc2ccc(Cl)cc2)c(Cl)c1OC` [TCMDC-131272], the “% Inhibition” value was 114.1%.
`O=C(N[C@@H](Cc1ccccc1)C(=O)NCCN1CCCCC1)c1ccc(O)c(-c2cccc(C(F)(F)F)c2)c1` [TCMDC-140816] was tested, and the “% Inhibition” value was 36.65%.
`C=CCc1cc(C2CCN(CCCCNC(=O)c3ccc(-c4ccc(C#N)cc4)cc3)CC2)c(OCC(N)=O)c2c1CCCC2` [TCMDC-135625] was tested, and the “% Inhibition” value was -14.83%.
In the case of `CSC1=NC2(CC(c3cccc(C)c3)c3cc(Cl)c(O)cc3O2)CC(C)(C)N1` (stereo not drawn) [TCMDC-125563], the “% Inhibition” value is reported as 19.29%.
`CCc1nnc2sc(-c3cccc(NC(=O)c4ccc(OC)c(Cl)c4)c3)nn12` [TCMDC-125049] was tested, and the “% Inhibition” value was -8.625%.
`COc1ccc2nccc([C@@H](O)CN3CCC(NC(=O)c4nc(Cl)c(Cl)c(N)c4Cl)CC3)c2c1` [TCMDC-140771] was tested, and the “% Inhibition” value was 4.246%.
In the case of `CSCCC(C(=O)O)N1C(=O)c2ccccc2C1=O` (centres unmarked) [TCMDC-125514], the “% Inhibition” value is reported as -25.71%.
In the case of `CC1(C)N=C(N)N=C(N)N1c1cc(Cl)c(Cl)c(Cl)c1` [TCMDC-137508], the “% Inhibition” value is reported as -8.001%.
With `NC(N)=NC(=O)Nc1ccc(Cl)c(C(F)(F)F)c1` [TCMDC-137469] the “% Inhibition” value was -12.43%.
For `O=C(Cc1ccc([N+](=O)[O-])cc1)N1CCc2cc3nccc(N4CCN5CCC[C@@H]5C4)c3cc21` [TCMDC-140039], the “% Inhibition” value was -19.96%.
For `Cc1nc2ccccc2c(=O)n1/N=C/c1ccccc1[N+](=O)[O-]` [TCMDC-125512], the “% Inhibition” value was 2.657%.
In the case of `COC(=O)c1ccc2nc(-c3cc(-c4cccc(-c5ccccc5)c4)cnc3N)[nH]c2c1` [TCMDC-135320], the “% Inhibition” value is reported as -16.97%.
In the case of `Cn1c(O)c(N=NC(=S)N2CCOCC2)c2ccccc21` [TCMDC-138076], the “% Inhibition” value is reported as 88.31%.
In the case of `CN(C)CCNCc1nc(-c2ccc3c(Nc4ccc(Oc5ccccc5)cc4)ccnc3c2)cs1` [TCMDC-138410], the “% Inhibition” value is reported as 95.14%.
`Cl.c1ccc2c(Nc3ccc(Cc4ccc(Nc5c6ccccc6nc6ccccc56)cc4)cc3)c3ccccc3nc2c1` [TCMDC-137354] was tested, and the “% Inhibition” value was 113.6%.
In the case of `COc1cc(-n2cnc3cc(-c4ccc(Cl)cc4)sc3c2=O)ccc1OCCN1CCC(c2cccc(NC(C)=O)c2)CC1` [TCMDC-138930], the “% Inhibition” value is reported as 71.5%.
`COc1cc(Cc2cnc(N)nc2N)ccc1OCc1ccc(-c2ccccc2C#N)cc1` [TCMDC-138638] was tested, and the “% Inhibition” value was -1.728%.
For `CO[C@@H]1C[C@@H](C(=O)Nc2ccccc2)N(c2ccc(C#N)c3ccccc23)C1` [TCMDC-135413], the “% Inhibition” value was 86.31%.
In the case of `COc1ccc(Nc2nc(N3CCCC3)c3ccccc3n2)cc1.Cl` [TCMDC-124381], the “% Inhibition” value is reported as -67.29%.
`CN(C)c1ccc(CN2CCC(NC(=O)c3ccc(-c4cccc(F)c4)s3)CC2)cc1` [TCMDC-134327] was tested, and the “% Inhibition” value was -0.6628%.
With `O=C(Nc1cccc(-c2ccc(-c3nc4ccccc4[nH]3)cc2)c1)c1csnn1` [TCMDC-136901] the “% Inhibition” value was -10.17%.
In the case of `O=C(c1cccc(-c2noc(C(F)(F)F)n2)c1)N1CCN(c2ccncc2)CC1` [TCMDC-132423], the “% Inhibition” value is reported as 9.188%.
With `O=C1C(c2ccccc2)=C(Nc2cccc([N+](=O)[O-])c2)c2ccccc21` [TCMDC-125484] the “% Inhibition” value was 25.85%.
`O=C(Nc1ccc(F)c(C(F)(F)F)c1)NC1CCN(CCCCCNC(=O)C2CC2c2ccc(Cl)c(Cl)c2)CC1` (centres unmarked) [TCMDC-136259] was tested, and the “% Inhibition” value was 97.75%.
For `NC1=NC(c2ccccc2)(c2ccccc2)C(=O)N1CCCCc1ccccn1` [TCMDC-132209], the “% Inhibition” value was -31.55%.
With `CCOC(=O)c1ccc(-c2cnc(N)c(-c3nc4c(C)cccc4[nH]3)c2)cc1` [TCMDC-135560] the “% Inhibition” value was 19.55%.
For `Nc1cccc(CNCc2cccc(-c3cccc(-c4nc5ccc(F)cc5[nH]4)c3)c2)c1` [TCMDC-132941], the “% Inhibition” value was -20.24%.
`c1cc(CN2CCc3ccccc3CC2)cc(-c2c[nH]c3nc(NC4CCCC4)ncc23)c1` [TCMDC-133774] was tested, and the “% Inhibition” value was -80.37%.
In the case of `CCCC(CNCc1cccc(SC(F)(F)F)c1)CNc1cc(=O)c2ccccc2[nH]1` (centres unmarked) [TCMDC-139431], the “% Inhibition” value is reported as 19.28%.
With `CC1(C)NC(N)=NC(=N)N1OCCSCCON1C(=N)N=C(N)NC1(C)C` [TCMDC-131648] the “% Inhibition” value was 6.143%.
`Cc1ccc2c(=O)cc(CCc3cccc(F)c3F)n(CC(=O)N(Cc3ccc(-c4ccc(C(F)(F)F)cc4)cc3)C3CCN(C)CC3)c2n1` [TCMDC-141317] was tested, and the “% Inhibition” value was 107%.
For `COc1ccc2ncc(F)c(CCN3CC(O)C(CNCc4ccc5oc(=O)ccc5c4)C3)c2n1` (stereo not drawn) [TCMDC-136499], the “% Inhibition” value was 11.09%.
`CC(=O)N(Cc1ccccc1-c1cccc(CNCc2ccc3c(c2)OCO3)c1)C1CCN(Cc2ccccc2)CC1` [TCMDC-140526] was tested, and the “% Inhibition” value was 86.49%.
`N#Cc1ccc2c(c1)CCN(CCC1CCC(NC(=O)/C=C/c3ccc4[nH]ccc4c3)CC1)CC2` (centres unmarked) [TCMDC-139666] was tested, and the “% Inhibition” value was 5.34%.
In the case of `Oc1ccccc1CNC1CCCCC1NCc1ccccc1O` (centres unmarked) [TCMDC-138468], the “% Inhibition” value is reported as 62.18%.
For `COCCNCc1cccc(C#Cc2cc3ncnc(Nc4ccc(OCc5cccc(F)c5)c(Cl)c4)c3s2)n1` [TCMDC-138842], the “% Inhibition” value was 7.186%.
In the case of `Oc1ccc(CCNc2nc(NCc3cccc(OCc4cccc(F)c4)c3)nc(N3CCNCC3)n2)cc1` [TCMDC-133812], the “% Inhibition” value is reported as -36.91%.
For `NC(=O)c1sc(-n2cnc3ccc(C(=O)NCCN4CCOCC4)cc32)cc1OCc1ccccc1C(F)(F)F` [TCMDC-135181], the “% Inhibition” value was -45.79%.
`Cc1ccc(-n2cc(CNCCCn3ccnc3)c(-c3cccc(C)c3)n2)cc1` [TCMDC-124630] was tested, and the “% Inhibition” value was 80.81%.
In the case of `COc1ccc2c(c1)CC(NCc1ccc(-c3ccc4nc[nH]c4c3)cc1)C2` (centres unmarked) [TCMDC-133483], the “% Inhibition” value is reported as 36.76%.
In the case of `CC(C)NC(C)(C)CN(Cc1ccc(-c2ccc(C(F)(F)F)cc2)cc1)C(=O)Cn1c(CCc2cccc(F)c2F)nc(=O)c2ccccc21` [TCMDC-141084], the “% Inhibition” value is reported as 71.8%.
`CN(C)Cc1ccc(-c2cccc(Nc3nccc(NCC(O)c4ccccc4)n3)c2)cc1` (centres unmarked) [TCMDC-136467] was tested, and the “% Inhibition” value was 95.23%.
In the case of `O=C(Cc1ccccc1)NC(c1ccccc1)c1ccc2cccnc2c1O` (centres unmarked) [TCMDC-124383], the “% Inhibition” value is reported as 92.16%.
